For orientation: AC50 means the concentration giving half of the maximal activity seen.

Molecules are shown by their SMILES. Inconclusive results are not listed. Active and inactive are the calls of the source. How the source made its calls: active means hit-call score of the fitted dose curve at least 0.9, where 1 is the maximum; inconclusive means response in the unintended direction; inactive means score below 0.9.

Chain of Bile acid receptor (Homo sapiens) (Q96RI1 whole entry, looked up, the tested form may be a part): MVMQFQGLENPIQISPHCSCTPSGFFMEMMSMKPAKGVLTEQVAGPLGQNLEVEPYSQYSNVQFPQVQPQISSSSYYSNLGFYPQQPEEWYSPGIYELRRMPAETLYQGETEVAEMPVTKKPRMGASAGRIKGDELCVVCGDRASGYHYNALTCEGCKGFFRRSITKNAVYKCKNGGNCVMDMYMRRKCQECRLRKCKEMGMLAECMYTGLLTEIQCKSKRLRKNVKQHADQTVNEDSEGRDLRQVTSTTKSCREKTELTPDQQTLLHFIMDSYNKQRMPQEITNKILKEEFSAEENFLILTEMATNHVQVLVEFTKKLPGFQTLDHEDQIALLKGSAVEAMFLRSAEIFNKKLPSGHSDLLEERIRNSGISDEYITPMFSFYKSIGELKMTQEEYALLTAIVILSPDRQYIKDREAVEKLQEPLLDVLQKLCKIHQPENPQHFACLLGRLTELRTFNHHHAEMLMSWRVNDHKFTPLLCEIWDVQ

This test concerns the target Bile acid receptor (Homo sapiens) (UniProt Q96RI1). Put plainly: OT_FXR_FXRSRC1_1440: Odyssey Thera (OT) 24-hour HEK293T Protein-Complementation Assay for Farnesoid X receptor/SRC-1 Co-activator (AID 2283384). How it is done: OT_FXR_FXRSRC1_1440 is a cell-based assay that uses HEK293T, a human kidney cell line, with measurements taken at 24 hours after chemical dosing in a 384-well plate.OT_FXR_FXRSRC1_1440 is one of one assay component(s) measured or calculated from the OT_FXR_FXRSRC1_1440 assay. It is designed to make measurements of protein fragment complementation, a form of binding reporter, as detected with fluorescence intensity signals by Protein-fragment Complementation technology.Data from the assay component OT_FXR_FXRSRC1_1440 was analyzed into 1 assay endpoint. This assay endpoint, OT_FXR_FXRSRC1_1440, was analyzed in the positive analysis fitting direction relative to DMSO as the negative control and baseline of activity. Using a type of binding reporter, measures of receptor for gain-of-signal activity can be used to understand the binding at the pathway-level as they relate to the gene NR1H4. Furthermore, this assay endpoint can be referred to as a primary readout, because the performed assay has only produced 1 assay endpoint. To generalize the intended target to other relatable targets, this assay endpoint is annotated to the nuclear receptor intended target family, where the subfamily is non-steroidal.
Protein-fragment complementation assay, or PCA, is a method for the identification and quantification of protein-protein interactions. In the PCA, the proteins of interest ("bait" and "prey") are each covalently linked to fragments of a third protein (e.g. DHFR, which acts as a "reporter"). Interaction between the bait and the prey proteins brings the fragments of the reporter protein in close proximity to allow them to form a functional reporter protein whose activity can be measured.
For the compound `CCCCOCCOC(=O)COc1nc(Cl)c(Cl)cc1Cl`, the result was inactive. The same measure, in the same setting: the same measure for `CC=C1CC2C=CC1C2` (stereo not drawn): “inactive”. For `CC(=O)[C@H]1[C@H](C#N)C[C@H]2[C@@H]3CC=C4C[C@@H](O)CC[C@]4(C)[C@H]3CC[C@@]21C`, the compound was classed as inactive. Still for that read-out and setting: the entry for `NC(=O)c1ccccc1O` is “inactive”.

As to `NC(=O)N=NC(N)=O`, the result was inactive. The same measure, in the same setting: the entry for `CC/C=C\C/C=C\C/C=C\CCCCCCCC(=O)O` is “inactive”; for `CCN(CCC#N)c1ccc(N=Nc2c(Cl)cc([N+](=O)[O-])cc2Cl)cc1` it is “inactive”; for `CCOC(=O)CC` it is “inactive”. The same measure, in the same setting: the same measure for `O=C(C(Cl)Cl)N1CCOC12CCCCC2`: “inactive”. In the case of `CCCCCc1ccc(Cl)cc1`, the result was inactive. With `c1ccc2c(c1)ccc1cc3c(ccc4ccccc43)cc12`, the compound was called inactive. On to `CC(C)(C)c1ccc(OC(=O)c2ccccc2O)cc1`, for which the AC50 is 75.9 µM (active). Still for that read-out and setting: the same measure for `CC(C)(C)c1ccc(-c2ccc(C(C)(C)C)cc2)cc1`: 76.6 µM (active).

Source of the values: PubChem BioAssay (EPA / NIEHS).
